# In PMC11062922 (Nature Chemical Biology, 2023):
# Where two headings read alike, the source gives them in different places.
# Key:
# Parameters in all cases: species or system human, MV4-11 + K-562 + COLO205 + SK-N-BE2 + OVCAR-8
# ACVR1B = settings: read-out: apparent Kd, n = 1
# CIT = settings: read-out: apparent Kd; compound concentrations: 100 nM and 1000 nM (sheet 'Samples'), CATDS: 0.11106465565946499; n = 1
# CSNK1D = settings: read-out: apparent Kd, n = 1
# GRK6 = settings: read-out: apparent Kd; compound concentrations: 100 nM and 1000 nM (sheet 'Samples'), CATDS: 0.11057023586935499; n = 1
# MAPK14 = settings: read-out: apparent Kd, compound concentrations: 100 nM and 1000 nM (sheet 'Samples'), n = 1
# MAPKAPK2 = settings: read-out: apparent Kd, n = 1
# PKN3 = settings: read-out: apparent Kd; compound concentrations: 100 nM and 1000 nM (sheet 'Samples'), CATDS: 0.17855560727929401; n = 1
# ADRBK1 = settings: read-out: apparent Kd; compound concentrations:100 nM and 1000 nM (sheet 'Samples'); n = 1
# AKT1 = settings: read-out: apparent Kd; compound concentrations:100 nM and 1000 nM (sheet 'Samples'); n = 1
# AKT2 = settings: read-out: apparent Kd; compound concentrations:100 nM and 1000 nM (sheet 'Samples'); n = 1
# CDC42BPG = settings: read-out: apparent Kd; compound concentrations:100 nM and 1000 nM (sheet 'Samples'); n = 1
# CDK6 = settings: read-out: apparent Kd; compound concentrations:100 nM and 1000 nM (sheet 'Samples'); n = 1
# CSNK1A1 = settings: read-out: apparent Kd; compound concentrations:100 nM and 1000 nM (sheet 'Samples'); n = 1
# MAP2K1 = settings: read-out: apparent Kd; compound concentrations:100 nM and 1000 nM (sheet 'Samples'); n = 1
# MAP2K2 = settings: read-out: apparent Kd; compound concentrations:100 nM and 1000 nM (sheet 'Samples'); n = 1
# NQO1 = settings: read-out: apparent Kd; compound concentrations:100 nM and 1000 nM (sheet 'Samples'); n = 1
# PYGL = settings: read-out: apparent Kd; compound concentrations:100 nM and 1000 nM (sheet 'Samples'); n = 1
# RIOK2 = settings: read-out: apparent Kd; compound concentrations:100 nM and 1000 nM (sheet 'Samples'); n = 1
# TGFBR1 = settings: read-out: apparent Kd, n = 1
# TP53RK = settings: read-out: apparent Kd; compound concentrations:100 nM and 1000 nM (sheet 'Samples'); n = 1
# ACVR2B = settings: read-out: apparent Kd, n = 1
# ADCK3 = settings: read-out: apparent Kd; compound concentrations: 100 nM and 1000 nM (sheet 'Samples'), CATDS: 4.7719442951788302E-2; n = 1
# BCR = settings: read-out: apparent Kd; compound concentrations: 100 nM and 1000 nM (sheet 'Samples'), CATDS: 9.2768545935790703E-2; n = 1
# CSNK1G1 = settings: read-out: apparent Kd; compound concentrations: 100 nM and 1000 nM (sheet 'Samples'), CATDS: 3.1181891791675201E-2; n = 1
# DCTPP1 = settings: read-out: apparent Kd; compound concentrations: 100 nM and 1000 nM (sheet 'Samples'), CATDS: 3.3773682420650999E-2; n = 1
# DDR1 = settings: read-out: apparent Kd; compound concentrations: 100 nM and 1000 nM (sheet 'Samples'), CATDS: 4.4560789756538197E-2; n = 1
# FLT4 = settings: read-out: apparent Kd; compound concentrations: 100 nM and 1000 nM (sheet 'Samples'), CATDS: 0.117719858007404; n = 1
# GAK = settings: read-out: apparent Kd, n = 1
# PDGFRB = settings: read-out: apparent Kd; compound concentrations: 100 nM and 1000 nM (sheet 'Samples'), CATDS: 3.2777041424413303E-2; n = 1
# PIK3CD = settings: read-out: apparent Kd; compound concentrations: 100 nM and 1000 nM (sheet 'Samples'), CATDS: 7.8466162037350698E-2; n = 1
# PIM2 = settings: read-out: apparent Kd; compound concentrations: 100 nM and 1000 nM (sheet 'Samples'), CATDS: 3.2827495568097498E-2; n = 1
# PRKAG1 = settings: read-out: apparent Kd; compound concentrations: 100 nM and 1000 nM (sheet 'Samples'), CATDS: 0.117727250561146; n = 1
# RET = settings: read-out: apparent Kd; compound concentrations: 100 nM and 1000 nM (sheet 'Samples'), CATDS: 0.121628255608471; n = 1
# RIPK2 = settings: read-out: apparent Kd; compound concentrations: 100 nM and 1000 nM (sheet 'Samples'), CATDS: 9.1819090008616905E-2; n = 1
# RIPK3 = settings: read-out: apparent Kd; compound concentrations: 100 nM and 1000 nM (sheet 'Samples'), CATDS: 3.5551158882109302E-2; n = 1
# SLK = settings: read-out: apparent Kd; compound concentrations: 100 nM and 1000 nM (sheet 'Samples'), CATDS: 3.3864807637991101E-2; n = 1
# STK10 = settings: read-out: apparent Kd; compound concentrations: 100 nM and 1000 nM (sheet 'Samples'), CATDS: 3.2932221087981599E-2; n = 1
# CSNK1E = settings: read-out: apparent Kd; compound concentrations:100 nM and 1000 nM (sheet 'Samples'); n = 1
# PRKD2 = settings: read-out: apparent Kd; compound concentrations:100 nM and 1000 nM (sheet 'Samples'); n = 1
# TGFBR2 = settings: read-out: apparent Kd; compound concentrations:100 nM and 1000 nM (sheet 'Samples'); n = 1
# TNIK = settings: read-out: apparent Kd; compound concentrations:100 nM and 1000 nM (sheet 'Samples'); n = 1
# [1] = compound concentrations:100 nM and 1000 nM (sheet 'Samples')
smiles,measurement,setting,value
CSc1cccc2c(-c3ccncn3)c(-c3ccc(F)cc3)nn12 [GW514786X],potency estimated from few doses,"ACVR1B; compound concentrations: 100 nM and 1000 nM (sheet 'Samples'), CATDS: 0.17509937322487801",801 nM
same,potency estimated from few doses,CIT,2190 nM
same,potency estimated from few doses,"CSNK1D; compound concentrations: 100 nM and 1000 nM (sheet 'Samples'), CATDS: 0.131295791130774",1420 nM
same,potency estimated from few doses,GRK6,2220 nM
same,potency estimated from few doses,MAPK14; CATDS: 0.16800162105717001,863 nM
same,potency estimated from few doses,"MAPKAPK2; compound concentrations: 100 nM and 1000 nM (sheet 'Samples'), CATDS: 0.164691534232419",895 nM
same,potency estimated from few doses,PKN3,774 nM
COc1ccccc1-c1cc(/C=C2\C(=O)Nc3ncc(Br)cc32)cc(Br)c1O [GW442130X],potency estimated from few doses,ACVR1B; [1],646 nM
same,potency estimated from few doses,ADRBK1,1960 nM
same,potency estimated from few doses,AKT1,1540 nM
same,potency estimated from few doses,AKT2,1120 nM
same,potency estimated from few doses,CDC42BPG,453 nM
same,potency estimated from few doses,CDK6,1940 nM
same,potency estimated from few doses,CSNK1A1,1780 nM
same,potency estimated from few doses,MAP2K1,1650 nM
same,potency estimated from few doses,MAP2K2,1580 nM
same,potency estimated from few doses,NQO1,1260 nM
same,potency estimated from few doses,PYGL,1840 nM
same,potency estimated from few doses,RIOK2,1450 nM
same,potency estimated from few doses,TGFBR1; [1],592 nM
same,potency estimated from few doses,TP53RK,1740 nM
Cl.c1ccc(-c2ccc3c(Nc4ccc5[nH]ccc5c4)ccnc3c2)nc1 [GW440138A],potency estimated from few doses,"ACVR1B; compound concentrations: 100 nM and 1000 nM (sheet 'Samples'), CATDS: 4.6786491220556801E-2",481 nM
same,potency estimated from few doses,"ACVR2B; compound concentrations: 100 nM and 1000 nM (sheet 'Samples'), CATDS: 8.2353092384730597E-2",119 nM
same,potency estimated from few doses,ADCK3,453 nM
same,potency estimated from few doses,BCR,94.2 nM
same,potency estimated from few doses,CSNK1G1,2210 nM
same,potency estimated from few doses,DCTPP1,1520 nM
same,potency estimated from few doses,DDR1,558 nM
same,potency estimated from few doses,FLT4,62.1 nM
same,potency estimated from few doses,"GAK; compound concentrations: 100 nM and 1000 nM (sheet 'Samples'), CATDS: 0.134261211287381",50.4 nM
same,potency estimated from few doses,MAPK14; CATDS: 3.4656065329692502E-2,1360 nM
same,potency estimated from few doses,"MAPKAPK2; compound concentrations: 100 nM and 1000 nM (sheet 'Samples'), CATDS: 3.6359622105698597E-2",1130 nM
same,potency estimated from few doses,PDGFRB,1740 nM
same,potency estimated from few doses,PIK3CD,131 nM
same,potency estimated from few doses,PIM2,1730 nM
same,potency estimated from few doses,PRKAG1,62.1 nM
same,potency estimated from few doses,RET,58.9 nM
same,potency estimated from few doses,RIPK2,96 nM
same,potency estimated from few doses,RIPK3,1230 nM
same,potency estimated from few doses,SLK,1500 nM
same,potency estimated from few doses,STK10,1700 nM
same,potency estimated from few doses,"TGFBR1; compound concentrations: 100 nM and 1000 nM (sheet 'Samples'), CATDS: 3.3353996137348303E-2",1610 nM
c1ccc(-c2n[nH]cc2-c2ccnc3ccccc23)nc1 [GW271431X],potency estimated from few doses,ACVR1B; [1],18.8 nM
same,potency estimated from few doses,ACVR2B; [1],555 nM
same,potency estimated from few doses,CSNK1A1,628 nM
same,potency estimated from few doses,CSNK1D; [1],398 nM
same,potency estimated from few doses,CSNK1E,712 nM
same,potency estimated from few doses,GAK; [1],465 nM
same,potency estimated from few doses,MAPKAPK2; [1],1680 nM
same,potency estimated from few doses,PRKD2,1430 nM
same,potency estimated from few doses,TGFBR1; [1],9.71 nM
same,potency estimated from few doses,TGFBR2,113 nM
same,potency estimated from few doses,TNIK,1380 nM
